HSP90 refold inh: HSP90 inhibitors, primary screen, cell lysate, luminescence; hit rate 0.91% among 290,000; Heat shock protein HSP 90 (rabbit reticulocyte lysate; luciferase refolding); AID 1789, 2009; inhibition, % at 5.6 µM; Rabbit reticulocyte lysate, luciferase refolding luminescence, 3 h;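 active = inhibition above the screen-wide mean plus 3 SD, computed separately per campaign, cut at about 16% in these data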;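 note: inhibitors lower the luminescence because luciferase stays unfolded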
TROY NFkB inh: inhibitors of TROY-driven NF-kB signaling, primary screen, Q293 LMP1-TROYcd cells, NF-kB luciferase, uHTS; Q293 LMP1-TROYcd NF-kB luciferase reporter, 4 h; inhibition, % at 10 µM; hit rate 0.98% among 360,000;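 active = compounds whose plate-normalised and pattern-corrected inhibition of the luciferase reporter signal at the single screening dose is 50% or more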
LGR2 inh: inhibitors of bursicon-induced LGR2 CRE-luciferase signal, primary screen, cell-based, HEK293, CRE-luciferase reporter, bursicon stimulation; bursicon-stimulated, 4 h; inhibition, % at 9.99 µM; Drosophila bursicon receptor LGR2 (rickets); hit rate 0.35% among 380,000; AID 720647, 2013;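 active = drop in luminescence signal, shown as inhibition above about 50% in the replicate tests, limit read from the data, passing the limit was not always enough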;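 note: agonist challenge used bursicon conditioned medium at about half maximal strength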
TWEAK-Fn14 inh: inhibitors of TWEAK-Fn14 signaling, primary screen, luciferase reporter cells, uHTS. inhibition, % at 10 µM. hit rate 2% among 360,000. AID 1159606, 2016. TWEAK-stimulated Fn14 reporter cells, luciferase luminescence, 8 h; in the data active = inhibition above about 50%
HSP90 inh confirm: HSP90 inhibitors, confirmation, cell lysate, luminescence. shares compounds with HSP90 refold inh. rabbit reticulocyte lysate, luciferase refolding luminescence, 3 h. inhibition, % at 5.9 µM. hit rate 64% among 2,300. AID 1846, 2009; in the data active = inhibition above about 18%
FLuc counter: firefly luciferase inhibitors, HSP90 counter-screen, confirmation, artefact control for HSP90 inhibitor project, biochemical, luminescence, triplicate; shares compounds with HSP90 refold inh; hit rate 48% among 2,300; AID 1847, 2009; inhibition, % at 5.9 µM; purified native firefly luciferase;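 active = inhibition above the mean inhibition of all tested sample wells plus 3 SD, cut at about 10% in these data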
Target sequence (P08659 whole entry, looked up): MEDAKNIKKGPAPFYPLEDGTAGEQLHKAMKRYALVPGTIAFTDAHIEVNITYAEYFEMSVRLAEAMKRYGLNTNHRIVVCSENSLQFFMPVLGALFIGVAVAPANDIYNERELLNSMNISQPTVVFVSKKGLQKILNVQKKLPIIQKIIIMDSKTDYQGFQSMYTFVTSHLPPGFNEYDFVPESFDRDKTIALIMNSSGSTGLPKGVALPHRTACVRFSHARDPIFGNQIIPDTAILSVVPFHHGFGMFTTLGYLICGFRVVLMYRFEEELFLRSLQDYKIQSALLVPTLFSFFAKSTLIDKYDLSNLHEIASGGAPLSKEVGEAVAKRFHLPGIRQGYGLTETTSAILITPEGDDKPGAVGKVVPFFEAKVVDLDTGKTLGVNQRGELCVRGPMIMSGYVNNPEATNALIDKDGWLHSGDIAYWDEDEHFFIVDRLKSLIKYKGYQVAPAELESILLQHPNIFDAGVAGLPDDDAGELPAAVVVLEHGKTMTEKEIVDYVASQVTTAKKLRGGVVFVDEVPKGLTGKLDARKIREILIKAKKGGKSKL
Numbers stand for hits; – = inactive; ? = inconclusive; · = not tested or not shown. In the library only some 2.2% were active in any assay of this set; here they are far more common.

SMILES | HSP90 refold inh | TROY NFkB inh | LGR2 inh | TWEAK-Fn14 inh | HSP90 inh confirm | FLuc counter
CCCc1ccc(-c2ccc(/C=C/C(=O)O)cc2)nc1 | 59 | – | 58 | 94 | 82 | 51
Cc1ccc(-n2nnc(-c3nccn3C)n2)cc1 | 33.0 | – | ? | 75.8 | 49.5 | 37.4
CC(=O)N1CC2(C1)[C@@H](c1ccccc1)[C@@H](CO)N2C(=O)c1ccncc1 | · | · | – | · | · | ·
O=C(NCCc1ccc(Cl)cc1)c1ccc2ccccc2n1 | – | – | – | – | · | ·
Cc1oc(-c2ccc(-c3ccccc3)cc2)nc1CN(C)C1CCOC1 (stereo not given) | 74.7 | – | – | – | 86.0 | –
CC(=O)Nc1ccc2c(c1)C(=O)N(C)[C@H]1CC[C@H](CC(=O)NCc3ccc4c(c3)OCO4)O[C@H]1CO2 | · | · | – | · | · | ·
c1ccc(-c2cn3c(n2)-c2ccccc2C3)cc1 | 18.2 | – | ? | 72.1 | 51.3 | 41.6
CCn1c(C)nc2cc(C(=O)NNC(=S)Nc3ccccc3)ccc21 | 34 | 78 | – | 71 | 32 | 27
CCCNC(=O)N1CC2(CN(Cc3ccc(F)cc3)C2)c2c([nH]c3cc(OC)ccc23)[C@@H]1CO | · | · | – | · | · | ·
c1ccc(-n2cnc3cc(NCc4ccccn4)ccc32)cc1 | 18 | – | – | 57 | 18 | –
COc1ccc(/C=N/n2c(-c3ccco3)nc3ccccc3c2=O)cc1 | 19 | – | – | – | – | –
COc1ccc(CN2CCN(S(=O)(=O)c3ccc(NC(C)=O)cc3)CC2)cc1 | 24.3 | – | – | – | – | –
O=C(Cn1c(=O)oc2ccccc21)Nc1ccc(Br)cc1 | – | – | – | – | · | ·
O=C(O)C(=Cc1cccc([N+](=O)[O-])c1)c1ccccc1 | · | – | – | – | · | ·
COc1ccc(/C=C/c2nc(N)nc(-c3ccccc3O)n2)cc1 | – | – | – | – | · | ·
COCC(=O)Nc1ncc(S(=O)(=O)c2ccc([N+](=O)[O-])cc2)s1 | – | – | – | – | · | ·
C[C@@H]1CN([C@@H](C)CO)C(=O)c2cccc(NS(=O)(=O)c3ccc(F)cc3)c2O[C@@H]1CN(C)C(=O)Nc1cccc2ccccc12 | · | · | – | · | · | ·
CCN(CC)c1ccc2nc3c4ccccc4c(=O)cc-3oc2c1 | 47 | · | – | · | 48 | 32
O=C(O)c1ccc2c3n(nc2c1)-c1ccc(Cl)cc1CO3 | 84 | · | – | · | 75 | 27
CCC(=O)N[C@@H]1CC[C@H](CCn2cc(CN(C)C)nn2)O[C@H]1CO | · | · | – | · | · | ·
COc1ccc(-c2cc3c(=O)n(CC(=O)NCCCN4CCN(Cc5ccccc5)CC4)ncn3n2)cc1 | 25.6 | – | – | – | 51.0 | 34.7
CCCNC(=O)N1[C@@H](CO)[C@@H](c2ccccc2)C12CN(C(=O)CC1CC1)C2 | · | · | – | · | · | ·
O=C(Nc1ccccn1)c1cc2ccccc2o1 | 69 | 70 | · | 96 | 80 | 78
CC/C(=N\Nc1nncc2ccccc12)c1ccc(F)cc1 | 17.1 | – | – | – | – | –
Cc1occc1C(=O)N/N=C/c1ccc(N(C)C)cc1 | 20 | – | – | 72 | 60 | 50
SMILES | HSP90 refold inh | TROY NFkB inh | LGR2 inh | TWEAK-Fn14 inh | HSP90 inh confirm | FLuc counter
Cc1ccc2nc(NC(=O)c3ccco3)sc2c1 | 45 | 62 | · | 98 | 83 | 79
CC(=O)c1sc(NC(=O)c2ccc(C(C)(C)C)cc2)nc1C | 30.3 | – | – | – | – | –
COC(=O)c1ccccc1NC(=O)CSc1nnc(-c2ccc(C)cc2)o1 | – | · | · | · | · | ·
O=C(c1ccc(CSc2nc3ccncc3[nH]2)cc1)N1CCCCCC1 | 26.8 | – | – | – | 50.9 | 27.1
CN(C)C(=O)CCc1nc(-c2ccc(C(C)(C)C)cc2)no1 | 19.8 | – | – | – | 27.0 | –
C[C@@H]1CCCCO[C@H](CN(C)C(=O)C2CCCCC2)[C@@H](C)CN([C@@H](C)CO)C(=O)c2cc(NC(=O)c3ccccc3)ccc2O1 | · | · | – | · | · | ·
CC(=O)N(C)c1ccc(N=NC2C(=O)N(C(N)=S)N=C2C)cc1 (stereo not given) | 18.0 | – | – | – | 17.5 | –
COc1cccc(CN2C[C@@H]3N[C@H](C2)C3c2ccc(-c3ccccc3OC)cc2)c1 (stereo not given in full) | · | · | – | · | · | ·
O=C(N[C@@H](Cc1c[nH]c2ccccc12)C(=O)O)C1CCN(S(=O)(=O)c2cccs2)CC1 | 20 | – | – | – | – | –
COc1ccc(-c2csc3ncnc(N4CCN(c5ccccc5OC)CC4)c23)cc1 | – | – | – | – | · | ·
Cc1cc(O)c(C(=O)/C=C/c2cccc([N+](=O)[O-])c2)c(=O)o1 | – | – | · | – | · | ·
COC(=O)CN(c1ccc(C)cc1)S(=O)(=O)c1ccc2c(c1)n(C)c(=O)c(=O)n2C | – | – | · | – | · | ·
CC(=O)N(/N=C1\Sc2ccccc2C1=O)c1ccccc1C | 35 | – | · | – | 74 | –
COC(=O)c1sc(NC(=O)c2oc3ccccc3c2C)nc1C | 55.2 | – | · | – | 35.1 | –
CCOC(=O)c1cn2nc(Oc3ccc(C)cc3)ccc2n1 | – | – | – | – | · | ·
CN1C(C(=O)NCc2ccco2)=CC(c2ccc(F)cc2)=NS1(=O)=O | 55.6 | – | – | – | – | –
C[C@@H]1CN([C@@H](C)CO)C(=O)c2cccc(NS(=O)(=O)c3ccccc3)c2O[C@H]1CN(C)Cc1ccc(C(F)(F)F)cc1 | · | · | – | · | · | ·
Cc1ccc(Cl)cc1NS(=O)(=O)c1ccccc1 | · | – | – | – | · | ·
Cc1nnc(N2CCCC(C(=O)NCc3ccc(OC(C)C)cc3)C2)c2nn(-c3ccccc3)c(C)c12 (stereo not given) | – | – | – | – | · | ·
CC1(C)C2CCC(C2)C1(C)NC(=O)CN1CCOCC1 (stereo not given) | 27.6 | – | · | – | – | –
COc1ccc(OC(=O)Nc2ccc([N+](=O)[O-])cc2OC)cc1 | 20 | – | – | – | – | –
O=C(Nc1ccc(Cl)cc1)Nc1ccccc1C(=O)O | 26.6 | – | ? | – | 45.5 | 43.0
Cc1cc(C(=O)COC(=O)c2cccn2C)c(C)n1Cc1ccco1 | 40.2 | 75.7 | 52.9 | 74.2 | 65.8 | 65.6
Cc1noc(C)c1NC(=O)N[C@H]1CC[C@@H](CCNC(=O)C2CCC2)O[C@@H]1CO | · | · | – | · | · | ·
CC(=O)Nc1cccc(NC(=O)Nc2cccc3ccccc23)c1 | – | – | – | – | · | ·
O=C(NC1CCCC1)N1CC(=O)N2[C@@H](CO)[C@H](c3ccc(-c4cccnc4)cc3)[C@@H]2C1 | · | · | – | · | · | ·
COc1ccc(NC(=O)Nc2ccc3c(c2)C(=O)N([C@H](C)CO)C[C@H](C)[C@@H](CN(C)S(=O)(=O)c2ccc(OC)cc2)OCCCC[C@@H](C)O3)cc1 | · | · | – | · | · | ·
C[C@H]1CN([C@@H](C)CO)C(=O)c2cc(NS(=O)(=O)c3ccc(F)cc3)ccc2O[C@@H]1CN(C)C(=O)NC1CCCCC1 | · | · | – | · | · | ·

Compound activity as filed in PubChem BioAssay.
